Experimental data published in PubChem BioAssay (EPA / NIEHS).
Records with an inconclusive call do not appear. Calls of active or inactive are those of the source. The calls were made as follows, unless noted: active = hit-call score of the fitted dose curve at least 0.9, where 1 is the maximum; inactive = score below 0.9.

How the values were obtained:
[1] = CCTE_Shafer_MEA_acute_spike_number: CCTE's Neural Acute Assay for Total Number of Spikes, Shafer Lab (AID 2284008);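 as to AC50: curve fitted for decrease in spike count so AC50 reflects inhibitors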
How it was run: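 Rat primary cortical neurons on 48-well MEA plates, DIV 13 or 15, at 37 C. 40 min baseline then 40 min with compound (0.03-40 uM); spikes detected at 8x rms noise, expressed as percent change from baseline.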

[2] = CCTE_Shafer_MEA_acute_firing_rate_mean: CCTE's Neural Acute Assay for Mean Firing Rate, Shafer Lab (AID 2284009);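 also: analyzed for loss of signal so actives lower firing rate relative to DMSO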
How it was run: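 Percent change in well-mean firing rate was derived from extracellular spikes detected at 8x rms noise (300-5000 Hz band-pass) before and after a 40-min compound exposure. Cultures were primary rat cortical neurons, tested at 0.03-40 uM.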

[3] = CCTE_Harrill_HTTr_Viability_MCF7: CCTE's 6-hour Cell Viability Assessment for the High-Throughput Transcriptomics (HTTr) Platform, in MCF-7 cells cultured in DMEM + 10% fetal bovine serum, Harrill Lab (AID 2284010)
How it was run: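 MCF-7 cells in DMEM + 10% FBS, 384-well, exposed 6 h to an eight-point dilution series. Membrane integrity scored by high-content imaging of propidium iodide exclusion; bidirectional fit versus DMSO.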

[4] = CCTE_Harrill_HTTr_Apoptosis_MCF7: CCTE's 6-hour Apoptosis Assessment for the High-Throughput Transcriptomics (HTTr) Platform, in MCF-7 cells cultured in DMEM + 10% fetal bovine serum, Harrill Lab (AID 2284011)
How it was run: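 MCF-7 cells in DMEM + 10% FBS exposed 6 h to chemicals over an eight-point dilution series. Caspase-3/7 activation imaged by high-content CellEvent Green staining; fitted bidirectionally versus DMSO.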

[5] = CCTE_Harrill_HTTr_CellCount_MCF7: CCTE's Cell Proliferation Assessment for the High-Throughput Transcriptomics (HTTr) Platform, Harrill Lab (AID 2284012; active = hit-call score of the fitted dose curve at least 0.9, where 1 is the maximum;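 also: cells exposed to compound for six hours; intended direction is loss of nuclei count meaning fewer cells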)
How it was run: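 MCF7 cells exposed 6 hours to an eight-point dilution series; Hoechst-stained nuclei counted by high-content imaging. Bidirectional curve fitting against DMSO baseline.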

[6] = CCTE_Shafer_MEA_acute_burst_number: CCTE's Neural Acute Assay for Single-Electrode Bursts, Shafer Lab (AID 2284013)
How it was run: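 Spontaneous network activity of primary rat cortical neurons was recorded extracellularly on microelectrode arrays at 37 C, with 40-min periods before and during exposure to 0.03-40 uM compound on DIV 13 or 15.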

[7] = CCTE_Shafer_MEA_acute_burst_duration_mean: CCTE's Neural Acute Assay for Mean Burst Duration, Shafer Lab (AID 2284014);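 also: hits are decreases in mean burst duration relative to DMSO controls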
How it was run: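 Read-out is the per-well percent change in mean burst duration (first to last spike within a single-electrode burst) between 40-min recordings before and after compound. Cultures were primary rat cortical neurons on MEAs, dosed at 0.03-40 uM on DIV 13 or 15.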

[8] = CCTE_Shafer_MEA_acute_per_burst_spike_number_mean: CCTE's Neural Acute Assay for Average Number of Spikes Per Burst, Shafer Lab (AID 2284015);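 also: hits are decreases in mean spikes per burst versus baseline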
How it was run: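 Percent change in mean spikes per single-electrode burst is compared between a 40 min baseline and a 40 min recording with compound (0.03-40 uM). Cultures were rat cortical neurons on MEA plates at DIV 13 or 15, recorded at 37 C, with DMSO as the negative control.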

[9] = CCTE_Shafer_MEA_acute_interburst_interval_mean: CCTE's Neural Acute Assay for Mean Interburst Interval, Shafer Lab (AID 2284016);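 also: percent change of mean interburst interval versus each well's own pre-dose baseline; curves fitted for decrease in interburst interval relative to DMSO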
How it was run: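 Percent change in mean single-electrode interburst interval was calculated per well from 40 min recordings before and after compound (0.03-40 uM). Recordings were made at 37 C on rat cortical cultures at DIV 13 or 15, with spikes detected at 8x rms threshold.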

[10] = CCTE_Shafer_MEA_acute_burst_percentage_mean: CCTE's Neural Acute Assay for Percentage of Spikes in a Burst, Shafer Lab (AID 2284017);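 as to AC50: curve fitted for loss of signal so potency reflects decreased burst percentage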
How it was run: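 Well-level mean burst percentage from a 40-min recording after compound (0.03-40 uM) expressed as percent change from a 40-min baseline at 37C. Cultures: primary rat cortical neurons on MEA, dosed on DIV 13 or 15; fitted downward relative to DMSO.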

[11] = CCTE_Shafer_MEA_acute_burst_percentage_std: CCTE's Neural Acute Assay for Standard Deviation of Burst Percentage, Shafer Lab (AID 2284018);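 also: fitted in the negative direction so actives lower burst percentage SD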
How it was run: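 Value is percent change from baseline in the across-electrode SD of spikes-in-bursts percentage, wells with >/= 10 active electrodes. Acute 40-min exposure to 0.03-40 uM on DIV 13 or 15 rat cortical cultures, recorded at 37 C after 40-min baseline.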

[12] = CCTE_Simmons_MITO_basal_resp_rate: CCTE's HepG2 Seahorse XF Respirometric Screening Assay at Basal Respiratory State, Simmons Lab (AID 2284001); settings: actives raise or lower the signal
How it was run: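 HepG2 respirometry; 7-pt titration 125 nM–100 uM final; kinetic OCR at 6 min intervals for 72 min; n=3 biological, technical singles; DMSO baseline, gain or loss fit; fenpyroximate (decrease) and 2,4-DNP (increase) controls.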

[13] = CCTE_Simmons_MITO_inhib_resp_rate: CCTE's HepG2 Seahorse XF Respirometric Screening Assay at Inhibited Respiratory State [full ETC block], Simmons Lab (AID 2284006); settings: actives raise or lower the signal
How it was run: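 HepG2 oxygen consumption was measured by Seahorse XF after compound, FCCP, then rotenone/antimycin A injections. Seven concentrations from 125 nM to 100 uM (final) were tested, with 6-min kinetic reads over 72 minutes. Inhibited-state OCR was fitted bidirectionally against DMSO.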

[14] = CCTE_Simmons_MITO_viability: CellTiter-Glo Viability Assessment for CCTE's HepG2 Seahorse XF Respirometric Screening Assay [post-hoc], Simmons Lab (AID 2284007; active = hit-call score of the fitted dose curve at least 0.9, where 1 is the maximum)
How it was run: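 HepG2 cells exposed 90 min to 7 concentrations from 125 nM to 100 uM final, then ATP measured by luciferase luminescence. Three biological replicates per concentration; DMSO vehicle; dichlone control at 10 nM–100 uM.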

[15] = target: Ratio of Nucleoli Translocation and Cytoplasm, AR (gene 367) (UniProt P10275); experiment: UPITT_HCI_U2OS_AR_TIF2_Nucleoli_Cytoplasm_Ratio_Agonist: University of Pittsburgh U2OS Androgen Receptor-Transcriptional Intermediary Factor 2 (AR-TIF2) Agonism High Content Imaging Assay for Ratio of Nucleoli Translocation and Cytoplasm (AID 2284000; active = hit-call score of the fitted dose curve at least 0.9, where 1 is the maximum;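 also: hits raise the red nucleolar to cytoplasm ratio above vehicle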)
How it was run: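 Read-out first: nucleolar-to-cytoplasm ratio of red (AR-RFP) signal, quantified by high-content imaging in U2OS cells co-expressing TIF2-GFP. Activity is scored as signal increase over DMSO. Single-point screening used 20 uM final (0.2% DMSO).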

Ratio of Nucleoli Translocation and Cytoplasm, AR (gene 367), sequence (P10275 whole entry, looked up): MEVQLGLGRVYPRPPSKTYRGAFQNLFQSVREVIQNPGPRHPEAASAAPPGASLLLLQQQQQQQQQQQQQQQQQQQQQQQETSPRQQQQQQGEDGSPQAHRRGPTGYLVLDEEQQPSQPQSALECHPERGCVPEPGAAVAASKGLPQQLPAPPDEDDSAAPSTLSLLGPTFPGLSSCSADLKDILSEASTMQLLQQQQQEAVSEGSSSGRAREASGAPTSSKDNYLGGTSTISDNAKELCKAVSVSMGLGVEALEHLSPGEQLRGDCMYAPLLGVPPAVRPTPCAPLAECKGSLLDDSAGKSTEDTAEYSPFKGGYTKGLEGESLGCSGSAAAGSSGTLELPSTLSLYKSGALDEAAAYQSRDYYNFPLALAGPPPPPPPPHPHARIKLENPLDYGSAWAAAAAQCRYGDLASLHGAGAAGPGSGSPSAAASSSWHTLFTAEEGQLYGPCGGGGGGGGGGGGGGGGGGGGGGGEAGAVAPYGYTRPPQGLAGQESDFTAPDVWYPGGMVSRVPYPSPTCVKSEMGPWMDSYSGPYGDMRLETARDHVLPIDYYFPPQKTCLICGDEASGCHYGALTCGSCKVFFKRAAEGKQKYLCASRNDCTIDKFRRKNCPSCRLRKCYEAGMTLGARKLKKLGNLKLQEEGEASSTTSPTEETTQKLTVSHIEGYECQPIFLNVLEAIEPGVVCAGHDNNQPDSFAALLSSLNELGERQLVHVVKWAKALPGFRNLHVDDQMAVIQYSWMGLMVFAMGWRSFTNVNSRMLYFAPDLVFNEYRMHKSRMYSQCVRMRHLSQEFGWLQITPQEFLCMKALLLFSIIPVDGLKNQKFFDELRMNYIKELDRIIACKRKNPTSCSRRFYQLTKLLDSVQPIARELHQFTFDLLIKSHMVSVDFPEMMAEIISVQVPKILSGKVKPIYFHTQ

NCC1(Cc2noc(=O)[nH]2)CCCCC1
outcome [1]: inactive | outcome [2]: inactive | outcome [3]: inactive | outcome [4]: inactive | outcome [5]: inactive | outcome [6]: inactive | outcome [7]: inactive | outcome [8]: inactive | outcome [9]: inactive | outcome [10]: inactive | outcome [11]: inactive

C=CCOC(=O)c1ccccc1C(=O)OCC=C
AC50 [12]: 36.2 µM (active) | outcome [13]: inactive | outcome [14]: inactive | outcome [1]: inactive | outcome [2]: inactive | outcome [3]: inactive | outcome [4]: inactive | outcome [5]: inactive | outcome [6]: inactive | outcome [7]: inactive | outcome [8]: inactive | outcome [9]: inactive | AC50 [10]: 20 µM (active) | AC50 [11]: 20 µM (active)

Cc1cccc(Nc2cc(Cl)nc(SCC(=O)O)n2)c1C
outcome [15]: inactive | outcome [12]: inactive | outcome [13]: inactive | outcome [14]: inactive | outcome [3]: inactive | outcome [4]: inactive

COc1cccc2c1C(=O)c1c(O)c3c(c(O)c1C2=O)C[C@@](O)(C(=O)CO)C[C@@H]3O[C@H]1C[C@H](N)[C@H](O)[C@H](C)O1
AC50 [3]: 37.5 µM (active) | AC50 [4]: 90.8 µM (active)

FC(F)(F)C(F)(F)C(F)(F)C(F)(F)C(F)(F)C(F)(F)CCI
outcome [1]: inactive | outcome [2]: inactive | outcome [3]: inactive | outcome [4]: inactive | outcome [6]: inactive | outcome [7]: inactive | outcome [8]: inactive | outcome [9]: inactive | outcome [10]: inactive | outcome [11]: inactive

O=c1c(O)c(-c2ccc(O)c(O)c2)oc2cc(O)cc(O)c12
outcome [3]: inactive | outcome [4]: inactive

COCCOC[C@H](CC1(C(=O)NC2CCC(C(=O)O)CC2)CCCC1)C(=O)Oc1ccc2c(c1)CCC2 (stereo partly specified)
outcome [3]: inactive | outcome [4]: inactive

CNCc1cc(F)ccc1Oc1ccc(Cl)c(Cl)c1
AC50 [1]: 3.97 µM (active) | AC50 [2]: 2.55 µM (active) | outcome [3]: inactive | outcome [4]: inactive | outcome [5]: inactive | AC50 [6]: 2.24 µM (active) | AC50 [7]: 33.5 µM (active) | AC50 [8]: 31.5 µM (active) | outcome [9]: inactive | outcome [10]: inactive | outcome [11]: inactive

CCCCOC(=O)CCCCCCCCC(=O)OCCCC
outcome [3]: inactive | outcome [4]: inactive

Nc1ccc(S(=O)(=O)c2ccc(N)cc2)cc1
outcome [3]: inactive | outcome [4]: inactive | outcome [5]: inactive

OC[C@@H](O)[C@@H](O)[C@H](O)[C@H](O)CO
outcome [3]: inactive | outcome [4]: inactive | outcome [5]: inactive

CCCCc1ccc2c(n1)[C@@H](c1ccc(OC)cc1C[C@H](C)C(=O)O)[C@H](C(=O)O)[C@H]2c1ccc2c(c1)OCO2
outcome [3]: inactive | outcome [4]: inactive | outcome [5]: inactive

CCCCN(CCCC)CCCC
outcome [3]: inactive | outcome [4]: inactive

CCCCCCCCCCCCCO
outcome [3]: inactive | outcome [4]: inactive | outcome [5]: inactive

Oc1ccc2ccccc2c1N=Nc1ccccc1
outcome [3]: inactive | outcome [4]: inactive | outcome [5]: inactive

CC(C)c1ccc(C(=O)N=C(N)N)cc1S(C)(=O)=O
outcome [3]: inactive | outcome [4]: inactive | outcome [5]: inactive

O=C(OCCCCCOC(=O)c1ccccc1)c1ccccc1
outcome [3]: inactive | outcome [4]: inactive | outcome [5]: inactive

CCc1c(C(=O)NN2CCCCC2)nn(-c2ccc(Cl)cc2Cl)c1-c1ccc(Br)cc1
outcome [3]: inactive | outcome [4]: inactive | outcome [5]: inactive

CC1=C(/C=C/C(C)=C/C=C/C(C)=C/CO)C(C)(C)CCC1
outcome [3]: inactive | outcome [4]: inactive | outcome [5]: inactive

COC(=O)c1ccc(O)cc1
outcome [3]: inactive | outcome [4]: inactive | outcome [5]: inactive

CCOC(=O)CCC(=O)OCC
outcome [3]: inactive | outcome [4]: inactive | outcome [5]: inactive

CCCCCCOCCO
outcome [3]: inactive | outcome [4]: inactive

Oc1ccc2c(c1)OC[C@@H](N1CCC(O)(c3ccc(F)cc3)CC1)[C@H]2O
outcome [3]: inactive | outcome [4]: inactive | outcome [5]: inactive

CC1(C)NC(=O)NC1=O
outcome [3]: inactive | outcome [4]: inactive | outcome [5]: inactive

CCNc1cccc(C)c1
outcome [3]: inactive | outcome [4]: inactive | outcome [5]: inactive

NCCO
outcome [3]: inactive | outcome [4]: inactive | outcome [5]: inactive

O=c1[nH]cc(F)c(=O)[nH]1
outcome [3]: inactive | outcome [4]: inactive | outcome [5]: inactive

Cc1nc(C)nc(N2C[C@@H](C)N(c3ccnc([C@@H](C)O)n3)[C@@H](C)C2)n1
outcome [3]: inactive | outcome [4]: inactive | outcome [5]: inactive

C[C@]12C=CC(=O)C=C1CC[C@@H]1[C@@H]2C(=O)C[C@@]2(C)[C@H]1CC[C@]2(O)C(=O)CO
outcome [3]: inactive | outcome [4]: inactive | outcome [5]: inactive

CC1(C)CC(N=C=O)CC(C)(CN=C=O)C1 (stereo unspecified)
outcome [3]: inactive | outcome [4]: inactive

CC(=O)OCCOCCOCCOC(C)=O
outcome [3]: inactive | outcome [4]: inactive

CCCCCCCCCCCC(=O)OC
outcome [3]: inactive | outcome [4]: inactive | outcome [5]: inactive

O=[N+]([O-])C(CO)(CO)CO
outcome [3]: inactive | outcome [4]: inactive | outcome [5]: inactive

O=C(N[C@@H](Cc1ccccc1)[C@@H](O)C(=O)N1C[C@@H](O)[C@@H](O)C1)c1cc2cc(Cl)ccc2[nH]1
outcome [3]: inactive | outcome [4]: inactive | outcome [5]: inactive

C1CCC(SSC2CCCCC2)CC1
outcome [3]: inactive | outcome [4]: inactive

NC(=O)Cn1c(=O)cc(CCN2CCN(c3nccc4sccc34)CC2)c2ccc(F)cc21
outcome [3]: inactive | outcome [4]: inactive | outcome [5]: inactive
